Two compounds from PubChem BioAssay AID743330 (NMMLSC, 2014) can be followed below.

In the assay the test system is Rab7. As to the kind of experiment: GTPase panel EC50 shift with labeled GTP level, profiling panel, mechanism study, biochemical, four GTPases, bead flow cytometry (AID 743330). The following applies: bead-based flow cytometry, fluorescent GTP binding to GTPases.

SMILES strings stand for the structures. The source made the active and inactive calls. The rule behind the calls is not given here.

Turning to `CCC1(C)Cc2c(sc(NC(=S)NC(=O)c3ccccc3)c2C(=O)O)CO1` (configuration not stated), the EC50 was 7 nM (active).
For the compound `CC1(C)Cc2c(sc(NC(=S)NC(=O)c3ccc(F)cc3)c2C(=O)O)CO1`, the EC50 was 33 nM (active).
